The nature of experiment [1]: BSK_4H_Eotaxin3: BioMAP Diversity Plus: 4H Assay for Eotaxin 3 Biomarker Activity (AID 2283000).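 On outcome: CCL26 protein level quantified by ELISA in parallel with SRB cytotoxicity check.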 To be noted: primary human endothelial cells (HUVEC); actives raise or lower the signal. In short, it runs like this: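 Endothelial primary cells (human umbilical vein) exposed to compound for 24 h. ELISA detection of Eotaxin-3.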
Experiment [2] concerns the target human Peroxisome Proliferator-activated Receptor alpha (PPARa), PPARA (gene 5465) (UniProt Q07869). Kind of experiment: ATG_PPARa_TRANS: Attagene TRANS-FACTORIAL HepG2 Assay for human Peroxisome Proliferator-activated Receptor alpha (PPARa) (AID 2283001; active means hit-call score of the fitted dose curve at least 0.9, where 1 is the maximum;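 on AC50: potency for gain of reporter signal over DMSO so agonist or activator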). A digest of the protocol:
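Transfected HepG2 cells treated with test chemical for 24 h. RNA isolated, reverse-transcribed with oligo(dT), PCR-amplified, FAM-labelled and HpaI-digested. Fragments sized by capillary electrophoresis; gain-of-signal fit relative to DMSO.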

Experiment [3] concerns the target human Peroxisome Proliferator-activated Receptor delta (PPARd), PPARD (gene 5467) (UniProt Q03181). In words: ATG_PPARd_TRANS: Attagene TRANS-FACTORIAL HepG2 Assay for human Peroxisome Proliferator-activated Receptor delta (PPARd) (AID 2283002; active means hit-call score of the fitted dose curve at least 0.9, where 1 is the maximum). A digest of the protocol:
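Read-out is induced reporter mRNA, quantified by RT-PCR with fluorescent labelling and capillary electrophoresis after 24 h dosing. Cells are HepG2 transiently carrying multiple GAL4-UAS reporter units driven by exogenous NR-GAL4 chimeras; DMSO serves as baseline.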

Read-out in experiment [4]: Intercellular Adhesion Molecule 1 (ICAM1), ICAM1 (gene 3383)
Kind of experiment: BSK_3C_ICAM1: BioMAP Diversity Plus: 3C Assay for Intercellular Adhesion Molecule 1 (ICAM1) Biomarker Activity (AID 2283003). The conditions noted are these: primary human endothelial cells (HUVEC); actives raise or lower the signal. A digest of the protocol: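 Using DMSO as baseline, bidirectional curve fitting was applied to ICAM-1 ELISA signals from HUVEC in the 3C system, measured 24 h after compound addition.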

The target of experiment [5] is human Retinoic Acid Receptor beta (RARb), RARB (gene 5915) (UniProt P10826). Kind of experiment: ATG_RARb_TRANS: Attagene TRANS-FACTORIAL HepG2 Assay for human Retinoic Acid Receptor beta (AID 2283004; active means hit-call score of the fitted dose curve at least 0.9, where 1 is the maximum). In short, it runs like this:
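HepG2, transient MRTU transfection, NR–Gal4 chimera, 24 h treatment; RT-PCR plus CE fluorescence detection of reporter mRNA; gain of signal vs DMSO.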

Experiment [6] addresses Retinoic acid receptor alpha (Homo sapiens) (UniProt P10276). Kind of experiment: ATG_RARa_TRANS: Attagene TRANS-FACTORIAL HepG2 Assay for human Retinoic Acid Receptor alpha (RARa) (AID 2283005; active means hit-call score of the fitted dose curve at least 0.9, where 1 is the maximum). A digest of the protocol: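 Reporter transcripts, measured by RT-PCR with fluorescent labeling and capillary electrophoresis after 24 h dosing, reflect activity of an exogenous human RARa–GAL4 fusion in transiently transfected HepG2. Fitted for increase relative to DMSO.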

A short description of experiment [7]: BSK_3C_Proliferation: Cell Proliferation Assessment in the BioMAP Diversity Plus: 3C Assay (AID 2283006).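 On AC50: potency may reflect either rise or fall in cell number versus DMSO.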 The conditions noted are these: primary human endothelial cells (HUVEC). In short, it runs like this:
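Measured here: sulforhodamine B (0.1%) staining of TCA-fixed sub-confluent umbilical vein endothelial cultures 48 h post-dosing, absorbance 560 nm. DMSO served as negative control and baseline; both signal gain and loss were modelled.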

Experiment [8] has as its target Peroxisome proliferator-activated receptor gamma (Homo sapiens) (UniProt P37231). In words: ATG_PPARg_TRANS: Attagene TRANS-FACTORIAL HepG2 Assay for human Peroxisome Proliferator-activated Receptor-gamma (PPARg) (AID 2283007; active means hit-call score of the fitted dose curve at least 0.9, where 1 is the maximum). In short, it runs like this: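 A TRANS-format multiplexed reporter assay measures activity of an exogenous chimeric NR-Gal4 protein in HepG2 cells. After 24 h of chemical exposure, reporter transcripts are amplified, fluorescently labelled and sized by capillary electrophoresis, with gain of signal scored against DMSO.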

In experiment [9] the target is Nuclear receptor subfamily 1 group I member 2 (Homo sapiens) (UniProt O75469). In words: ATG_PXR_TRANS: Attagene TRANS-FACTORIAL HepG2 Assay for human Pregnane X Receptor (PXR) (AID 2283008; active means hit-call score of the fitted dose curve at least 0.9, where 1 is the maximum). In short, it runs like this:
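Transactivation by exogenous PXR–GAL4 fusion measured as reporter transcript induction after 24 h compound treatment of transfected human HepG2 cells. Read-out via RT-PCR and capillary electrophoresis of labelled fragments, fitted upward relative to DMSO.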

In experiment [10] the target is human RAR-related Orphan Receptor gamma (RORg), RORC (gene 6097) (UniProt P51449). Kind of experiment: ATG_RORg_TRANS: Attagene TRANS-FACTORIAL HepG2 Assay for human RAR-related Orphan Receptor gamma (RORg) (AID 2283011; active means hit-call score of the fitted dose curve at least 0.9, where 1 is the maximum). In short, it runs like this:
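Activity is scored as increase in GAL4-UAS reporter mRNA over DMSO, detected by fluorescent RT-PCR and capillary electrophoresis in HepG2 cells transiently expressing a RORg-Gal4 chimera, 24 h after dosing.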

In experiment [11] the target is Retinoic acid receptor RXR-alpha (Homo sapiens) (UniProt P19793). Kind of experiment: ATG_RXRa_TRANS: Attagene TRANS-FACTORIAL HepG2 Assay for human Retinoid X Receptor alpha (RXRa) (AID 2283012; active means hit-call score of the fitted dose curve at least 0.9, where 1 is the maximum). A digest of the protocol:
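Chimeric NR-GAL4 trans-activation in HepG2, 24 h treatment; reporter transcripts quantified by fluorescence on capillary electrophoresis, analysed for upward change from DMSO.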

Experiment [12] has as its target human Retinoid X Receptor beta (RXRb), RXRB (gene 6257) (UniProt P28702). Kind of experiment: ATG_RXRb_TRANS: Attagene TRANS-FACTORIAL HepG2 Assay for human Retinoid X Receptor beta (RXRb) (AID 2283013; active means hit-call score of the fitted dose curve at least 0.9, where 1 is the maximum). In short, it runs like this:
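After a 24 h incubation with test chemical, transfected HepG2 cells carrying NR-Gal4 fusions and GAL4-UAS reporter transcription units yield RNA whose reporter cDNA is FAM-labelled, HpaI-cut and sized by capillary electrophoresis; increases over DMSO are scored.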

The target in experiment [13] is human Thyroid Receptor alpha (THRa1), THRA (gene 7067) (UniProt P10827). Kind of experiment: ATG_THRa1_TRANS: Attagene TRANS-FACTORIAL HepG2 Assay for human Thyroid Receptor alpha (THRa1) (AID 2283014; active means hit-call score of the fitted dose curve at least 0.9, where 1 is the maximum). In short, it runs like this: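 First, HepG2 cells receive multiple GAL4-UAS reporter units and the chimeric receptor. They are then dosed for 24 h, after which RNA is reverse-transcribed, amplified, labelled, HpaI-cut and sized by capillary electrophoresis; gain relative to DMSO is scored.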

Read-out in experiment [14]: E-selectin (Homo sapiens) (UniProt P16581)
In words: BSK_3C_Eselectin: BioMAP Diversity Plus: 3C Assay for Eselectin Biomarker Activity (AID 2283015).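 On outcome: cell surface E-selectin protein quantified by ELISA 24 h after dosing.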 The conditions noted are these: primary human endothelial cells (HUVEC); actives raise or lower the signal. In short, it runs like this: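 Human vascular endothelium from umbilical vein is exposed to test chemicals for 24 h. E-selectin levels are read by ELISA and compared with DMSO controls.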

Read-out in experiment [15]: Interleukin-1 alpha (IL1a), IL1A (gene 3552)
Kind of experiment: BSK_BE3C_IL1a: BioMAP Diversity Plus: BE3C Assay for Interleukin-1 alpha (IL1a) Biomarker Activity (AID 2283016). The conditions noted are these: primary human bronchial epithelial cells; actives raise or lower the signal. A digest of the protocol: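 Measured in human lung primary bronchial epithelial cells: IL-1a by ELISA at 24 h after dosing, with bidirectional fitting against DMSO.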

Read-out in experiment [16]: Monocyte Chemoattractant Protein-1 (MCP1), CCL2 (gene 6347)
Kind of experiment: BSK_4H_MCP1: BioMAP Diversity Plus: 4H Assay for Monocyte Chemoattractant Protein-1 (MCP1) Biomarker Activity (AID 2283018). To be noted: primary human endothelial cells (HUVEC); actives raise or lower the signal. A digest of the protocol: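 Primary human umbilical vein endothelium is exposed to chemical for 24 h before MCP-1 is assayed by ELISA. Concentration-response fitted bidirectionally relative to DMSO.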

Read-out in experiment [17]: Interleukin-8 (IL8), CXCL8 (gene 3576)
Kind of experiment: BSK_3C_IL8: BioMAP Diversity Plus: 3C Assay for Interleukin-8 (IL8) Biomarker Activity (AID 2283020). The conditions noted are these: primary human endothelial cells (HUVEC); actives raise or lower the signal. A digest of the protocol: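 Using DMSO-treated wells as the baseline, bidirectional curve fitting was applied to ELISA-measured IL-8 from human umbilical vein endothelial cultures sampled 24 h after compound addition.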

Read-out in experiment [18]: Monokine induced gamma interferon (MIG), CXCL9 (gene 4283)
Kind of experiment: BSK_3C_MIG: BioMAP Diversity Plus: 3C Assay for Monokine induced gamma interferon (MIG) Biomarker Activity (AID 2283021).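 On AC50: MIG protein level measured by immunoassay in the treated endothelial cultures.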 To be noted: primary human endothelial cells (HUVEC); actives raise or lower the signal. In short, it runs like this: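 ELISA-measured MIG in dosed HUVEC 3C cultures at 24 h, analysed by bidirectional fitting with DMSO defining baseline activity.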

Read-out in experiment [19]: Monocyte Chemoattractant Protein-1 (MCP1), CCL2 (gene 6347)
Kind of experiment: BSK_3C_MCP1: BioMAP Diversity Plus: 3C Assay for Monocyte Chemoattractant Protein-1 (MCP1) Biomarker Activity (AID 2283017). The conditions noted are these: primary human endothelial cells (HUVEC); actives raise or lower the signal. A digest of the protocol:
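Endothelial cells from human umbilical vein are dosed with chemical, cultured 24 h, then assayed for MCP-1 by ELISA; both increases and decreases are modelled against DMSO controls.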

Read-out in experiment [20]: Human Leukocyte Antigen - DR isotype (HLADR), HLA-DRA (gene 3122)
In words: BSK_3C_HLADR: BioMAP Diversity Plus: 3C Assay for Human Leukocyte Antigen - DR isotype (HLADR) Biomarker Activity (AID 2283019).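 Further: ELISA of cell-surface HLA-DR on HUVEC 24 h after dosing.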 To be noted: primary human endothelial cells (HUVEC); actives raise or lower the signal. In short, it runs like this: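 Endothelial cells from human umbilical vein are treated with test chemical; after 24 h, HLA-DR levels are measured by ELISA. Data are fitted in both directions using DMSO as the baseline.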

Values joined by “and” are separate entries in the source; they are usually repeats but may differ in a detail not shown here. Equal values may be shown once. Records with an inconclusive call do not appear. More than one record can exist for a structure, and the calls need not agree. Active and inactive are the calls of the source. How the source made its calls, unless noted: active means hit-call score of the fitted dose curve at least 0.9, where 1 is the maximum; inactive means score below 0.9.

Chain of human Retinoic Acid Receptor beta (RARb), RARB (gene 5915) (P10826 whole entry, looked up, the tested form may be a part): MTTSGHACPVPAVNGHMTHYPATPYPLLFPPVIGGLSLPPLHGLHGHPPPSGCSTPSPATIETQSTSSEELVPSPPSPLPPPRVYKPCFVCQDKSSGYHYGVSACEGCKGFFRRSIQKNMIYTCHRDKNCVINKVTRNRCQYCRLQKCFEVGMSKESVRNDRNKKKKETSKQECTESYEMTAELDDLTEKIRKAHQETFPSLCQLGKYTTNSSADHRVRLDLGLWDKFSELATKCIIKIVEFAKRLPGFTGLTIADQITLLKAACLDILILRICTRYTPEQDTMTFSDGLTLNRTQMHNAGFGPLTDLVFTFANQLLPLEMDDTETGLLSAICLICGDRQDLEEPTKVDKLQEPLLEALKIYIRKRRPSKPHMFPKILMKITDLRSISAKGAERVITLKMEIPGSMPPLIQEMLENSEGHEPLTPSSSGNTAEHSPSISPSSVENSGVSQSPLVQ
Chain of Retinoic acid receptor alpha (Homo sapiens) (P10276 whole entry, looked up, the tested form may be a part): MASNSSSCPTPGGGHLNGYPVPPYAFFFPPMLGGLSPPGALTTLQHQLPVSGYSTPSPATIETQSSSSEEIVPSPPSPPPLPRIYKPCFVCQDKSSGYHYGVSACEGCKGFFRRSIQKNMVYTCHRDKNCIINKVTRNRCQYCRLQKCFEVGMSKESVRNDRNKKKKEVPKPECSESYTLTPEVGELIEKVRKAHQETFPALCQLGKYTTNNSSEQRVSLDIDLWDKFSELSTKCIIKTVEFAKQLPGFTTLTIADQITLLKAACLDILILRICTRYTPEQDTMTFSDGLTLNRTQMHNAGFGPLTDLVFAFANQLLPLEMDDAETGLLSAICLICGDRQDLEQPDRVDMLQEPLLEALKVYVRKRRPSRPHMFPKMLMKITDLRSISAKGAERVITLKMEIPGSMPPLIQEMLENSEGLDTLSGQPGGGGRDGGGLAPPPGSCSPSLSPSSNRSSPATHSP
Chain of human Peroxisome Proliferator-activated Receptor alpha (PPARa), PPARA (gene 5465) (Q07869 whole entry, looked up, the tested form may be a part): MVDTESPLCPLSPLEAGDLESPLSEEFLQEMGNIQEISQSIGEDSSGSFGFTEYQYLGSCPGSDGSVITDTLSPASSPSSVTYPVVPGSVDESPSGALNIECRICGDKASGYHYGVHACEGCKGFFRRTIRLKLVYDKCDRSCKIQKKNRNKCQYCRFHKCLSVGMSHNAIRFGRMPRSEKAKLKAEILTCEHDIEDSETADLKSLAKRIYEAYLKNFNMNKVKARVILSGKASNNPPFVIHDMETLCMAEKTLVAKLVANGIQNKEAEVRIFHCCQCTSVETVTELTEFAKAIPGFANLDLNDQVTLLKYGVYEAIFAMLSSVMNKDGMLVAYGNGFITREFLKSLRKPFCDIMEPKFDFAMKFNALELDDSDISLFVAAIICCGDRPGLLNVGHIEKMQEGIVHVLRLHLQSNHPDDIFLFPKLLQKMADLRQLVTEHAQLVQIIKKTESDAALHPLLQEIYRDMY
Chain of Retinoic acid receptor RXR-alpha (Homo sapiens) (P19793 whole entry, looked up, the tested form may be a part): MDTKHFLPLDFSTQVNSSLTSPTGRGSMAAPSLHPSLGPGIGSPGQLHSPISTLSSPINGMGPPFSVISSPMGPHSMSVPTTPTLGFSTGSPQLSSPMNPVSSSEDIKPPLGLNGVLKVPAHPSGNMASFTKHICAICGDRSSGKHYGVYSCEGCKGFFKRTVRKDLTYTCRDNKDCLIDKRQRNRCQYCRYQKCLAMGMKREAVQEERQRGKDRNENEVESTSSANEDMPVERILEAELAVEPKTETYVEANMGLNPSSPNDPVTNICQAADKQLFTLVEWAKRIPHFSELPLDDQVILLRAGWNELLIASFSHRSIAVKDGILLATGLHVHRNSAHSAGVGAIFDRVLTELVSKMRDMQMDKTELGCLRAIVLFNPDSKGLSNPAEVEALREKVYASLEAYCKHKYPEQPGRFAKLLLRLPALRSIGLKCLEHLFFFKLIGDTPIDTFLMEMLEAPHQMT
Chain of Peroxisome proliferator-activated receptor gamma (Homo sapiens) (P37231 whole entry, looked up, the tested form may be a part): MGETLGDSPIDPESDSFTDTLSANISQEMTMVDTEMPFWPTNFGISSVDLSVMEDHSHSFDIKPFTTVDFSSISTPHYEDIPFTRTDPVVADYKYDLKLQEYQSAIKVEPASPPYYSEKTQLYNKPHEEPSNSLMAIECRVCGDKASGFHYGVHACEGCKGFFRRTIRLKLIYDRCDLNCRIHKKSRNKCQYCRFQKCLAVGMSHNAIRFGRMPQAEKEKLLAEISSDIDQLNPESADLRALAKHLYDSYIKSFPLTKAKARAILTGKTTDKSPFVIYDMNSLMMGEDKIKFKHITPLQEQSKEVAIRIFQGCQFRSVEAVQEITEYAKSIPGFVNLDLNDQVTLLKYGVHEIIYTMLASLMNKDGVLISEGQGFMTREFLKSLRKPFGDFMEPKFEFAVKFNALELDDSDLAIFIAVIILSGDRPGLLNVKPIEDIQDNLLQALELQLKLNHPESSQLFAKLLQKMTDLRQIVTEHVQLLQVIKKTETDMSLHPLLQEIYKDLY
Chain of Nuclear receptor subfamily 1 group I member 2 (Homo sapiens) (O75469 whole entry, looked up, the tested form may be a part): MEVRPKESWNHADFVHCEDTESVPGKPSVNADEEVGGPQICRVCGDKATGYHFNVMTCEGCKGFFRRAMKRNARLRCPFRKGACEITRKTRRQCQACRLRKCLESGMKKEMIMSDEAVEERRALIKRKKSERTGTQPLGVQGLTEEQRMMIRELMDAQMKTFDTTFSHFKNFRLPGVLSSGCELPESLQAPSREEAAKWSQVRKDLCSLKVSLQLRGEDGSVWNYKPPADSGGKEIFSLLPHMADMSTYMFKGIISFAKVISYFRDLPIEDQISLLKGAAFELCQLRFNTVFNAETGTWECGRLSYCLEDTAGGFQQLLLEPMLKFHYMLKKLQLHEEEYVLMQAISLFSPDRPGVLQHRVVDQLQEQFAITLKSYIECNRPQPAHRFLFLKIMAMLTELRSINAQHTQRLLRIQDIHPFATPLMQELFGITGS
Chain of human Peroxisome Proliferator-activated Receptor delta (PPARd), PPARD (gene 5467) (Q03181 whole entry, looked up, the tested form may be a part): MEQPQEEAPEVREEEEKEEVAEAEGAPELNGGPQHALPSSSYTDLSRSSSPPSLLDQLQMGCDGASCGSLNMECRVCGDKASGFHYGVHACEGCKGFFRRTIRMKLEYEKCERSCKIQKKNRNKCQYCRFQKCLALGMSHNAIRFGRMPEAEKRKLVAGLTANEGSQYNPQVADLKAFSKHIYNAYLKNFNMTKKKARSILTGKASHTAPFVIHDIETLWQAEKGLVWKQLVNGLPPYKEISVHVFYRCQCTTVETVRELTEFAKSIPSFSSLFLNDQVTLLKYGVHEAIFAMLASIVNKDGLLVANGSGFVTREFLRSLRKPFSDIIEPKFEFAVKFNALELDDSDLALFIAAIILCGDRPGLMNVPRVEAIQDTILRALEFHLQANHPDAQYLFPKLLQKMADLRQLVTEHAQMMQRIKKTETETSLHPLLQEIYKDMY
Chain of E-selectin (Homo sapiens) (P16581 whole entry, looked up): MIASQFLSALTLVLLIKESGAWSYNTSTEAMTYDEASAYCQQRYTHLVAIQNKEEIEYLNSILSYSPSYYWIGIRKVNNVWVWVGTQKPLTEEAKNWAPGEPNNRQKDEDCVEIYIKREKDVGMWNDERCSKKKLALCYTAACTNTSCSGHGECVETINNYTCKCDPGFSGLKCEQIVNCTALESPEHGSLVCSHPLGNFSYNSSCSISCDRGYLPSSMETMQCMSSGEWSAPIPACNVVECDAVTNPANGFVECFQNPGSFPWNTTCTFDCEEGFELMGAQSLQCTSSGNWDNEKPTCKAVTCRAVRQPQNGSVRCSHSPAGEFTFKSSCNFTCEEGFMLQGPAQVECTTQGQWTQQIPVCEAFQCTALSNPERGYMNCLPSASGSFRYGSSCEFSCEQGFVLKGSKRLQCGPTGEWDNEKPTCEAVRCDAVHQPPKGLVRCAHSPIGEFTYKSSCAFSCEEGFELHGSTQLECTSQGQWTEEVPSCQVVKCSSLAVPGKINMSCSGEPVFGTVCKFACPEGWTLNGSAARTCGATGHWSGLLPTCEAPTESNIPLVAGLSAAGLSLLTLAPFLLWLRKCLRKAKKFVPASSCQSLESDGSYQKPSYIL
Chain of human Retinoid X Receptor beta (RXRb), RXRB (gene 6257) (P28702 whole entry, looked up, the tested form may be a part): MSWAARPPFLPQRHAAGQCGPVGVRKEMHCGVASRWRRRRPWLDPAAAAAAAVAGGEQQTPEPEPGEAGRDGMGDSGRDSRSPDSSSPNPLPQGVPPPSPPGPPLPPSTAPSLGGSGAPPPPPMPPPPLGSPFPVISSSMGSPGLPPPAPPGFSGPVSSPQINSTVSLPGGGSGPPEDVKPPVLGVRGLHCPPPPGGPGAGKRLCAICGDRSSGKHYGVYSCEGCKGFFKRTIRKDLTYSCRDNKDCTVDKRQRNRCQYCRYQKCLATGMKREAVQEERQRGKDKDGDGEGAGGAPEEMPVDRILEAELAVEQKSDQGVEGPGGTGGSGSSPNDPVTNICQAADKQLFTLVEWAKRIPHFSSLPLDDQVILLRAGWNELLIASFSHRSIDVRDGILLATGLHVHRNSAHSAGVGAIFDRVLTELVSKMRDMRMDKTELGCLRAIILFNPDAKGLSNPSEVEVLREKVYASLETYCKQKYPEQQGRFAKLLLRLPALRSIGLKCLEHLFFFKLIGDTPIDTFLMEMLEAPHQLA
Chain of human RAR-related Orphan Receptor gamma (RORg), RORC (gene 6097) (P51449 whole entry, looked up, the tested form may be a part): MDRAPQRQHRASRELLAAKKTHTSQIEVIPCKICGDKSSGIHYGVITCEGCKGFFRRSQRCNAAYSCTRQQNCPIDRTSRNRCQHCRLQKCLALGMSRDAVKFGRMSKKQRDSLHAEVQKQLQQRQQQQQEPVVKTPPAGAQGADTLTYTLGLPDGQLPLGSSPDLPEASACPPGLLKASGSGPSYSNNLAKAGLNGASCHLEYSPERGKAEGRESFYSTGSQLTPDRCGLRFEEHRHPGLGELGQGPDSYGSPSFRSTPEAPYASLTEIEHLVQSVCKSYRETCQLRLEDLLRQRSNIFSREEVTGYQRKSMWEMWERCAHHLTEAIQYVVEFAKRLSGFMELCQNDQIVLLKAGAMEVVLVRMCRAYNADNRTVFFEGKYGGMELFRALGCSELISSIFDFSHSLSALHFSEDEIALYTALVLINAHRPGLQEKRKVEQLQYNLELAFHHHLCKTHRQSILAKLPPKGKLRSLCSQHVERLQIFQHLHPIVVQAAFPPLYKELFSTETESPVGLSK

For orientation: AC50 means the concentration giving half of the maximal activity seen. Regarding `NS(=O)(=O)C(F)(F)C(F)(F)C(F)(F)C(F)(F)C(F)(F)C(F)(F)C(F)(F)C(F)(F)F`, the AC50 in experiment [1] was 30.6 µM (active) and 46.8 µM (active) and 54 µM (active); in experiment [2], 88.4 µM (active); in experiment [4], 56.8 µM (active) and 51.5 µM (active); in experiment [7], 30.3 µM (active) and 38.9 µM (active); in [8] it was 100 µM (active) and 59 µM (active) and 41.8 µM (active); in experiment [14] it was 32.5 µM (active) and 56.3 µM (active) and 49.4 µM (active). Moreover, the AC50 was 43.9 µM (active) and 42.4 µM (active) in [15]; 24.8 µM (active) and 37.8 µM (active) and 11.1 µM (active) in experiment [16]; 32.8 µM (active) and 47.7 µM (active) and 53.4 µM (active) in experiment [17]; 33.3 µM (active) and 51.2 µM (active) and 47.8 µM (active) in experiment [18]. Besides, the result in [2], in experiment [3], in [4], in experiment [5], in experiment [6] and in experiment [9] was inactive. For the same compound, the call in experiment [10], in [11], in experiment [12], in experiment [13] and in experiment [15] was inactive.
As for `O=C(O)C(F)(F)C(F)(F)C(F)(F)C(F)(F)C(F)(F)F`, the result in experiment [1], in experiment [3], in [4], in [6], in experiment [7] and in experiment [8] was inactive. For the same compound, the compound was called inactive in experiment [9], in experiment [12], in experiment [14], in experiment [15], in experiment [19] and in experiment [16]. The result in experiment [20], in experiment [17] and in experiment [18] was inactive. In addition, the AC50 in experiment [2] is 36.7 µM (active) and 70.9 µM (active).
`Clc1ccc(Cl)cc1`: the outcome in experiment [1], in experiment [2], in experiment [3], in [4], in experiment [5] and in experiment [7] was inactive. The outcome in [8], in experiment [9], in experiment [10], in experiment [11], in experiment [12] and in experiment [15] was inactive. The result in [19], in [16], in experiment [20], in experiment [17] and in experiment [18] was inactive.
